± gives the standard deviation. Over roughly 8,200 sequences, “pre-steady-state target cleavage rate” has its median near 0.024; the highest 2% begin near 1.3. What follows is part of a selection rich in the highest values, with near analogues and random picks from the rest.
Test system: MIWI (PIWIL1) piRISC loaded with L1MC piRNA (30 nt)
Experiment: pre-steady-state target cleavage rate (min^-1); MIWI and MILI are mouse PIWI proteins and EfPiwi is from a freshwater sponge; tags in brackets are library labels; higher = faster piRNA-guided slicing of the target
Settings: guide: L1MC piRNA 5'p-UAACUAAAUACUAUGCAAGCUGUAGGUCCU
How it was run: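 A transcribed, DNA-blocked target RNA library (0.1 nM) and 1 nM active affinity-purified piRISC bearing one synthetic guide were incubated in HEPES–potassium acetate buffer at 33 °C for 0–8 or 0–960 min, either with or without 500 nM GTSF1 partner protein. Uncleaved targets were sequenced, normalised to depth and to weakly complementary targets, and pooled over three trials, with k3 capped at 0.0001 min^-1. The pre-steady-state cleavage rate was derived with a burst-and-steady-state fit.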

[1] = auxiliary factor: 500 nM mouse GTSF1
[2] = auxiliary factor: none (no GTSF1)

Sequence	pre-steady-state target cleavage rate [1]	pre-steady-state target cleavage rate [2]
AGCACCUACACCUUGCAUAGUAUUUAGUUA	0.739 ± 0.074	0.0408 ± 0.0062
UCGACGUACACCUUGCAUAGUAUUUAGUUA	1.23 ± 0.026	0.0575 ± 0.0089
UCCUGGAACAGCUUGCAUAGUAUCUUAGUUA	0.777 ± 0.046	0.0258 ± 0.0072
UCGACCUACAGCUUGCAUAGUAUUUAGCUUA	0.375 ± 0.05	0.0283 ± 0.0087
UCCUGGAACAGCUUGCGUAGUAUUUAGUUA	1.43 ± 0.087	0.0397 ± 0.0099
UCGCCUACAGCUUGCAUAGUAUUUAGUUA	1.5 ± 0.066	0.0743 ± 0.014
UCCACCUACUGCUUGCAUACUAUUUAGUUA	0.297 ± 0.026	0.0231 ± 0.0039
AGGACCUACAGCUUGCAUAGAUAUUUAGUUA	0.143 ± 0.048	
UGGACCUACAGCUUGCAUAGUAUUUAUUA	0.126 ± 0.015	0.00594 ± 0.0034
AGGACCUACAGCAUGCAUAGUAUUUAGUAA	0.986 ± 0.075	0.0556 ± 0.014
AGGACUACAGCUUGCAUAGUAUUUAGUUA	1.24 ± 0.066	0.0945 ± 0.016
AGCACCUACAGCAUGCAUAGUAUUUAGUUA	1.02 ± 0.13	0.0663 ± 0.022
UGGACCAACAGCUUGCAUACUAUUUAGUUA	0.419 ± 0.017	0.0377 ± 0.0075
AGGACCUACAGCUCGCAUAGUAUUUAGUUA	1.35 ± 0.068	0.0694 ± 0.013
UCGACCUACAGGUUGGAUAGUAUUUAGUUA	1.16 ± 0.11	0.0308 ± 0.0056
UCCACCUACAGCUUGCUAUGUAUUUAGAAA	0.00878 ± 0.0045	
UCGACCCACAGCUUGCAUAGUAUUUAGUUA	1.19 ± 0.044	0.0644 ± 0.011
AGGACCUUCAGCUUGCAUAGUAUUUAGUAA	1.07 ± 0.079	0.0632 ± 0.012
UCGACCUACAGCUUGCAUAGUAUUAAGAUA	0.248 ± 0.029	0.00627 ± 0.0027
AGGAGCUACAGCUUGCAUAGUAUUAAGUUA	0.783 ± 0.065	0.0457 ± 0.0092
UGGACCUACAGCAUGGAUAGUAUUUAGUUA	1.47 ± 0.1	0.0301 ± 0.0054

Sequence	pre-steady-state target cleavage rate [1]	pre-steady-state target cleavage rate [2]
UCGACCUACAGCUGCAUAGUAUUUAGUUA	1.3 ± 0.079	0.00665 ± 0.0025
UCCUGGAACAGCUUGCAUAGUAUUUAGAUA	0.406 ± 0.042	0.0172 ± 0.0058
ACCUCCUACAGCUUGCAUAGUAUUUAGUUA	1.35 ± 0.052	0.0784 ± 0.012
UCCACCUACAGCUUACAUAGUAUUUAGUUA	0.753 ± 0.034	0.0222 ± 0.0039
UCCUGGAUGUCGAUGCAUAGUAUUUAGUGA	0.0103 ± 0.0037	
UCCUGGAUGUCCUUGCUAUGUAUUUAGUAA	0.00637 ± 0.0038	
AGGACCUACAGCUUGCUAGUAUUUAGUUA	0.179 ± 0.041	0.00501 ± 0.0024
UCGACCUACAGCUUGUAUAGUAUUUAGUUA	1.7 ± 0.074	0.0725 ± 0.015
UCCUGGUACAGCAUGCAUAGUAUUUAGUAA	0.377 ± 0.04	0.00875 ± 0.0024
UCCACCUACAGCAAGCAUAGUAUUUAGUAA	0.507 ± 0.042	
UGGACGUAGAGCUUGCAUAGUAUUUAGUUA	1.29 ± 0.083	0.043 ± 0.0093
UGGACCUACAGCUUCCAUAGUAAUUAGUUA	0.0113 ± 0.0031	
AGGACGUACAGCUUGCAUAGUAUUUAGUUA	1.19 ± 0.048	0.0866 ± 0.014
AGGACCUACAGCUUGCAUACAUUUUAGUUA	0.0106 ± 0.0061	
UCGACCUAACAGCUUGCAUAGUAUUUAGUUA	1.15 ± 0.069	0.0849 ± 0.017
UCCUGGAUGUGCUUGCAUUGUAUUUAGUAA	0.0234 ± 0.0059	0.00578 ± 0.0023
UCCUGGAAACAGCUUGCAUAGUAUUUAGUUA	1.34 ± 0.051	0.0675 ± 0.012
UGGACCUACAGCAAGCAUAGUAUUUAGUUA	1.34 ± 0.1	0.00929 ± 0.0027
UCCUCCUACAGCUUGAUAGUAUUUAGUUA	0.824 ± 0.05	0.00583 ± 0.0021
AGUACCUACAGCUUGCAUAGUAUUUAGUUA	1.23 ± 0.064	0.0796 ± 0.013
UGGACCAACAGCUUGCAAAGUAUUUAGUUA	1.38 ± 0.062	0.0368 ± 0.0072

Sequence	pre-steady-state target cleavage rate [1]	pre-steady-state target cleavage rate [2]
AGGACCUACACCUUGGAUAGUAUUUAGUUA	0.817 ± 0.061	0.0497 ± 0.0086
UCCUGAUACAGCUUGCAUAGUAUUUAGUUA	1.15 ± 0.046	0.0816 ± 0.017
UGGACCUACAGUUUGCAUAGUAUUUAGUUA	1.5 ± 0.088	0.0675 ± 0.013
AGGACCUACAGCUUGCAAUGUAUUUACAAA	0.0775 ± 0.019	
UCCUGGAUCAGCUAGCAUAGUAUUUAGAUA	0.226 ± 0.026	0.00546 ± 0.0022
UGGACCUUCUGCUUGCAUAGUAUUUAGUUA	1.3 ± 0.066	0.0534 ± 0.0096
UGCACCUACAGCUUGCAUAGUAUUUAGUAA	1.17 ± 0.11	0.0465 ± 0.0097
AGGACCUACAGGAAGCAUAGUAUUUAGUUA	0.977 ± 0.08	0.0104 ± 0.0029
UCGACCUACAGCAUGCAUAGUAUUUAGUAA	0.99 ± 0.072	0.0189 ± 0.0064
UCCACCUACAACUUGCAUAGUAUUUAGUUA	0.869 ± 0.025	0.0505 ± 0.0067
UCCUGGUUGUGCUUGCAUAGUAUUUAGUAA	0.2 ± 0.022	0.0175 ± 0.0053
AGGACCAACAGCUUGCUUAGUAUUUAGUUA	1.31 ± 0.066	0.0459 ± 0.0084
AGGCACCUACAGCUUGCAUAGUAUUUAGUUA	2.18 ± 0.8	2.2 ± 1.8
UCCACCUACAGCUUGGAUAGUAUUUAGAUA	0.319 ± 0.042	0.0137 ± 0.0027
UCCUGGUACAGCUUGCAUAGUAAAUUCAAA	0.00975 ± 0.0053	
UCCUCCUACAGCGUUGCAUAGUAUUUAGUUA	0.96 ± 0.057	0.0256 ± 0.0045
UCCUGGAUCAGCUUGCUAUAGUAUUUAGUUA	0.00584 ± 0.0043	
UCGACCUACAGCUUGCUUAGUAUUUAGUAA	1.02 ± 0.068	0.0176 ± 0.005
UCCUCCUAGAGCUUGCUUAGUAUUUAGUUA	1.04 ± 0.059	0.0213 ± 0.0041
UCGACCUACACCUUGGAUAGUAUUUAGUUA	0.854 ± 0.076	0.0364 ± 0.0044
